Results taken from PubChem BioAssay.
The source made the active and inactive calls. The rule behind the calls is not given here.

system: Aerobactin synthetase IucA (Klebsiella pneumoniae, hypervirulent); assay: biochemical IucA inhibition screen of LOPAC library by absorbance (AID 1346212); conditions: IucA enzyme assay, absorbance (OD) readout; active compounds read low;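 tested at 8 µM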;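 note: 100% = no compound wells and 0% = no enzyme wells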

Row | SMILES | remaining activity
1 | CC(C)NC[C@H](O)COc1ccc(CC(N)=O)cc1 | 115% (inactive)
2 | C=CCn1c(=O)c2c(nc(-c3ccc(S(=O)(=O)O)cc3)n2C)n(C)c1=O | 128% (inactive)
3 | CCCCCCCC/C=C\CCCCCCCC(=O)O | 119% (inactive)
4 | C[N+](C)(C)CCOC(=O)CCC(=O)OCC[N+](C)(C)C | 123% (inactive)
5 | Nc1nc2c(nc(Br)n2C2OC3COP(=O)(O)O[C@@H]3C2O)c(=O)[nH]1 (stereo not given in full) | 111% (inactive)
6 | Nc1nccc2c1ncn2[C@@H]1O[C@H](CO)[C@@H](O)[C@H]1O | 95.9% (inactive)
7 | Cc1cccc(C#Cc2ccccc2)n1 | 123% (inactive)
8 | CNC(=O)[C@H]1O[C@@H](n2cnc3c(NCc4cccc(I)c4)ncnc32)[C@H](O)[C@@H]1O | 114% (inactive)
9 | Cn1cnc2c(NCc3ccccc3)nc(NCCO)nc21 | 119% (inactive)
10 | Brc1c(Br)c(Br)c2n[nH]nc2c1Br | 120% (inactive)
11 | CNC(=O)[C@H]1O[C@@H](n2cnc3c(NCc4cccc(I)c4)nc(Cl)nc32)[C@H](O)[C@@H]1O | 103% (inactive)
12 | NC1C=CC=C(C(=O)O)C1 (stereo not given) | 125% (inactive)
13 | Cc1cc2c(cc1Cl)N(C(=O)Nc1ccc(Oc3cccnc3C)nc1)CC2 | 103% (inactive)
14 | CCCN(CC1CC1)c1nc(C)nc(Nc2c(Cl)cc(Cl)cc2Cl)c1Cl | 102% (inactive)
15 | O=C(NCCNCC(O)COc1ccc(O)cc1)N1CCOCC1 (stereo not given) | 118% (inactive)
16 | C#CCN(C)CCCOc1ccc(Cl)cc1Cl | 122% (inactive)
17 | NC(=S)c1ccc[n+]([C@@H]2O[C@@H](COP(=O)([O-])OP(=O)(O)OC[C@H]3O[C@@H](n4cnc5c(N)ncnc54)C(OP(=O)(O)O)[C@H]3O)C(O)C2O)c1 (stereo not given in full) | 97.1% (inactive)
18 | CC(=O)OCC(=O)[C@@]1(O)CC[C@H]2[C@@H]3CCC4=CC(=O)CC[C@]4(C)[C@H]3C(=O)C[C@@]21C | 102% (inactive)
19 | O=C(O)/C=C/c1cnc[nH]1 | 101% (inactive)
20 | NC(N)=NCc1cccc(I)c1 | 118% (inactive)

Row | SMILES | remaining activity
21 | COCCOC(=O)C1=C(C)NC(C)=C(C(=O)OC/C=C/c2ccccc2)C1c1cccc([N+](=O)[O-])c1 (stereo not given) | 99.8% (inactive)
22 | CC[N+](C)(C)c1cccc(O)c1 | 86.8% (inactive)
23 | CC(C)CN(C)c1nc(N)c(C(=O)N=C(N)N)nc1Cl | 114% (inactive)
24 | OC[C@H]1O[C@@H](n2cnc3c(N[C@H]4CCC[C@@H]4O)ncnc32)[C@H](O)[C@@H]1O | 123% (inactive)
25 | Brc1c(NC2=NCCN2)ccc2nccnc12 | 105% (inactive)
26 | NO | 100% (inactive)
27 | Oc1ccc(Cn2cc[nH]c2=S)cc1 | 102% (inactive)
28 | CC(=O)[C@]1(O)Cc2c(O)c3c(c(O)c2[C@@H](O[C@H]2C[C@H](N)[C@H](O)[C@H](C)O2)C1)C(=O)c1ccccc1C3=O | 125% (inactive)
29 | OCCN1CCN(CC/C=C2/c3ccccc3Sc3ccc(C(F)(F)F)cc32)CC1 | 105% (inactive)
30 | Cc1cc(C)c(NC(=O)C[C@H](CC(=O)O)c2cccc3ccccc23)c(C(=O)N2CCC3(CCCC3)CC2)c1 | 103% (inactive)
31 | NC(N)=NC(N)=Nc1cccc(Cl)c1 | 102% (inactive)
32 | O=C1Cc2c([nH]c3ccc(Br)cc23)-c2ccccc2N1 | 125% (inactive)
33 | c1ccc2c(c1)CCC[C@H]2Nc1nc2ccccc2[nH]1 | 109% (inactive)
34 | NC(N)=Nc1nc(CSCC/C(N)=N/S(N)(=O)=O)cs1 | 102% (inactive)
35 | O=C(O)CP(=O)(O)O | 89.1% (inactive)
36 | C[C@@](Cc1ccc(O)c(O)c1)(NN)C(=O)O | 81.8% (inactive)
37 | C[C@H](Cc1ccc(O)c(O)c1)[C@@H](C)Cc1ccc(O)c(O)c1 | 117% (inactive)
38 | O=c1c2ccccc2nc2n1CCc1c-2[nH]c2ccccc12 | 82.9% (inactive)
39 | NC(=NCc1ccc(Cl)c(Cl)c1)NC(=O)c1nc(Cl)c(N)nc1N | 105% (inactive)
40 | N[C@H](C(=O)O)c1cc(O)cc(O)c1 | 108% (inactive)
